Measurements taken from PubChem BioAssay (Tox21).
Inconclusive results are not listed. Entries that show only a call come without a potency. A number with no mark means an inactive call. Activity calls are given as the source filed them. Unless noted, the call rests on the fitted dose curve; in most records, active means well fitted curve in the direction sought with a large enough effect in the repeat runs; inconclusive means weak or mixed curves; inactive means no such curve, though single readings can be large; an effect the other way counts as inactive or inconclusive.

Key:
[1] = qHTS assay to identify small molecule agonists of the NFkB signaling pathway (AID 1159509; active means well fitted curve in the direction sought with a large enough effect in the signal ratio in the repeat runs, not every such curve was filed as active; the % refers to the signal ratio; further: series mostly up to about 61 µM)
How it was run: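 Readout: FRET fluorescence, 405 nm excitation, 460/530 nm emission; beta-lactamase expression disrupts FRET. Cells: ME-180 stably carrying NF-kB-driven bla reporter. Compound exposure 5 hr, 37 C, 5% CO2.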

[2] = qHTS assay to identify small molecule agonists of the NFkB signaling pathway - cell viability counter screen (AID 1159515; calls by dose curve; further: nearly all actives have a fitted effect of over 55% in size; further: potency means the concentration at half of the fitted maximal effect)
How it was run: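 Tox21 library compounds were tested for cytotoxicity against NFkB-bla ME-180 cells during a 5 hr exposure at 37 C. CellTiter-Glo luminescence served as the viability read-out.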

[3] = qHTS assay to identify small molecule agonists of the endoplasmic reticulum stress response signaling pathway (AID 1159516; active means well fitted activation curve with a large enough effect in the signal ratio in the repeat runs, not every such curve was filed as active; the % refers to the signal ratio)
How it was run: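 Fluorescence at 460 and 530 nm (405 nm excitation) reports beta-lactamase from an ER stress response element in HeLa cells treated 5 hr at 37 C.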

[4] = qHTS assay to identify small molecule antagonists of the retinoid-related orphan receptor gamma (ROR-gamma) signaling pathway - cell viability counter screen (AID 1159520); further: nearly all actives have a fitted effect of over 50% in size; further: potency means the concentration at half of the fitted maximal effect
How it was run: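 Tet-on ROR gamma CHO cells were given compounds for 2 hr, then doxycycline hyclate at 1 uM final, and incubated 16 hr at 37 C. Viability was measured as ATP content by CellTiter-Glo luminescence.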

[5] = qHTS assay to identify small molecule agonists of the AP-1 signaling pathway - cell viability counter screen (AID 1159525; calls by dose curve; further: nearly all actives have a fitted effect of over 55% in size)
How it was run: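 Same-well cytotoxicity counter screen of the Tox21 10K library in ME-180 cells. The readout is ATP-dependent luminescence after 5 h compound treatment. Data are normalised to DMSO and tetra n-octyl ammonium bromide controls.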

[6] = qHTS assay to identify small molecule agonists of the AP-1 signaling pathway (AID 1159526; calls by dose curve)
[7] = target: Retinoic acid receptor RXR-alpha (Homo sapiens) (UniProt P19793); experiment: qHTS assay to identify small molecule agonists of the RXR signaling pathway (AID 1159527; calls by dose curve; further: nearly all actives have a fitted effect of over 35% in size)
Chain of Retinoic acid receptor RXR-alpha (Homo sapiens) (P19793 whole entry, looked up): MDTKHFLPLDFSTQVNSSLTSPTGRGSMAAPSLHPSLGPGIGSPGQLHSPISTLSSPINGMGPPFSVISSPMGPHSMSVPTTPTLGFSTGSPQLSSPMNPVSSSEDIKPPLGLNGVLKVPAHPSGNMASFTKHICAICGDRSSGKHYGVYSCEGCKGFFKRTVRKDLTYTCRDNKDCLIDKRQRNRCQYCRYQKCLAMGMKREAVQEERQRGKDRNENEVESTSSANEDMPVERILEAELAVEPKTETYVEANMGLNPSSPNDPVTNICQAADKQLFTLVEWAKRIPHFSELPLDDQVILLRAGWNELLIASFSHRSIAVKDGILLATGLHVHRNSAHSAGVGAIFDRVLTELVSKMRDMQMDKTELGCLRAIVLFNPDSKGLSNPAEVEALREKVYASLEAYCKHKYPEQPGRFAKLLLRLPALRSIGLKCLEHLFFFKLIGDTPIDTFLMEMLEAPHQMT
How it was run: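 Cells plated at 2,000/well, rested 5 hr at 37 C, pin-dosed with DMSO compound solutions, incubated 16 hr, then loaded with B/G FRET substrate for 2 hr at RT before dual-emission fluorescence reading.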

[8] = qHTS assay to identify small molecule agonists of the RXR signaling pathway - cell viability counter screen (AID 1159529); further: nearly all actives have a fitted effect of over 50% in size; further: potency means the concentration at half of the fitted maximal effect
How it was run: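 Steps: seed RXR-alpha-UAS-bla HEK 293T cells in assay medium containing 2% charcoal-stripped FBS; incubate 5 hr; add compounds in DMSO; incubate 16 hr at 37 C; after the bla read, add CellTiter-Glo and read luminescence at 30 min.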

[9] = qHTS assay to identify small molecule antagonists of the retinoid acid receptor (RAR) signaling pathway - cell viability counter screen (AID 1159551); further: nearly all actives have a fitted effect of over 35% in size; further: potency means the concentration at half of the fitted maximal effect
How it was run: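 In this counter screen, the RARE-luciferase line C3RL4 was exposed for 6 h at 37 C and 5% CO2 to compounds with retinol at 1 uM final. Cellular ATP, read by luminescence, served as the viability measure.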

[10] = qHTS assay to identify small molecule antagonists of the retinoic acid receptor (RAR) signaling pathway (AID 1159552; further: nearly all actives have a fitted effect of over 50% in size; further: potency means the concentration at half of the fitted maximal effect)
How it was run: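 Retinol at 1 uM final stimulated RARE-luciferase expression in C3RL4 cells exposed to test compounds for 6 hr at 37 C. Reduced luminescence, read 30 min after detection reagent, indicated pathway antagonism.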

[11] = qHTS assay to identify small molecule agonists of the retinoic acid receptor (RAR) signaling pathway (AID 1159553); further: potency means the concentration at half of the fitted maximal effect
How it was run: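 In this cell-based screen, 1,000 C3RL4 cells per well were cultured overnight, dosed with test chemicals in DMSO for 6 hr, and assessed for RARE luciferase luminescence.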

[12] = qHTS assay to identify small molecule antagonists of the estrogen related receptor (ERR) signaling pathway from Tox21 library - cell viability counter screen (AID 1224834); further: nearly all actives have a fitted effect of over 30% in size; further: potency means the concentration at half of the fitted maximal effect
How it was run: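 Counter screen run in ERR cells (2,000 cells/well): cells pre-incubated 6 h, then treated with compounds for 17.5 h at 37 C. Fluorescence was read 30 min after CellTiter-Fluor addition.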

[13] = target: Nuclear receptor ROR-gamma (Homo sapiens) (UniProt P51449); experiment: qHTS assay to identify small molecule antagonists of the retinoid-related orphan receptor gamma (ROR-gamma) signaling pathway (AID 1159521; further: nearly all actives have a fitted effect of over 50% in size; further: potency means the concentration at half of the fitted maximal effect)
How it was run: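 Cells were plated, rested 4 h at 37 C, exposed to compounds for 2 h, then given 1 uM final doxycycline hyclate to induce RORγ expression. After 16 h, ONE-Glo luminescence from the ROR response element reporter was measured.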

[14] = qHTS assay to identify small molecule agonists of the endoplasmic reticulum stress response signaling pathway - cell viability counter screen (AID 1159517; calls by dose curve; further: nearly all actives have a fitted effect of over 50% in size; further: potency means the concentration at half of the fitted maximal effect)
How it was run: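 Steps: seed 1,500 ESRE-bla HeLa cells per well; incubate overnight at 37 C, 5% CO2; add compounds in DMSO for 5 hr; run FRET substrate 2 hr RT; add CellTiter-Glo, wait 30 min, read luminescence.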

[15] = qHTS assay to identify small molecule antagonists of the estrogen related receptor signaling pathway with the pleiotropic PPARgamma coactivator (PGC) cell viability counter screen (AID 1224822;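 further: series mostly up to about 46 µM; viability read after 17.5 h compound exposure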)
How it was run: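 17.5 h compound treatment of PGC/ERR cells at 37 C; readout CellTiter-Fluor fluorescence; run alongside the PGC/ERR antagonist screen to flag cytotoxic compounds.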

[16] = qHTS assay to identify small molecule antagonists of the vitamin D receptor (VDR) signaling pathway - cell viability counter screen (AID 743225); further: nearly all actives have a fitted effect of over 50% in size; further: potency means the concentration at half of the fitted maximal effect
How it was run: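 HEK293T VDR-bla; cpd + 1a,25-(OH)2D3 3 nM final, 16 h 37C/5% CO2; B/G FRET substrate 2 h RT; then CellTiter-Glo 30 min RT, luminescence.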

[17] = qHTS assay to identify small molecule antagonists of the estrogen related receptor (ERR) signaling pathway (AID 1224819)
How it was run: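 Seed ERR cells 2,000/well; rest 6 h at 37 C/5% CO2; pin compounds in DMSO; incubate 18 h at 37 C; add One-Glo; wait 30 min at room temperature; measure luminescence.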

[18] = qHTS assay to identify small molecule agonists of the estrogen related receptor (ERR) signaling pathway (AID 1224820)
How it was run: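 Luminescence readout (One-Glo, 30 min RT) from NTP-supplied ERR cell line exposed to compounds for 18 h at 37 C. Cells seeded 2,000 per well and pre-incubated 6 h before pin-tool compound transfer.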

[19] = tested on: estrogen-related receptor alpha (ERRalpha) with PGC-1alpha coactivator, human; experiment: qHTS assay to identify small molecule antagonists of the estrogen related receptor signaling pathway with the pleiotropic PPARgamma coactivator (PGC) (AID 1224821; calls by dose curve)
How it was run: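 PGC/ERR reporter cells; 6 h pre-incubation 37 C/5% CO2; pin-tool compound in DMSO, 18 h 37 C; One-Glo added, 30 min RT; luminescence read. qHTS antagonist mode.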

[20] = qHTS assay to identify small molecule agonists of the estrogen related receptor signaling pathway with the pleiotropic PPARgamma coactivator (PGC) (AID 1224823)
How it was run: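 Luminescence readout (One-Glo, 30 min RT) from PGC/ERR cell line treated 18 h at 37 C with pin-tool-delivered DMSO compound solutions; cells plated 6 h before dosing. Quantitative HTS format.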

Compound	outcome [1]	Potency [2]	Potency [3]	Potency [4]	Potency [5]	outcome [6]	Potency [7]	Potency [8]	Potency [9]	Potency [10]	Potency [11]	Potency [12]	Potency [13]	Potency [14]	outcome [15]	Potency [16]	Potency [17]	outcome [18]	Potency [19]	outcome [20]
CC(C)N(C)C	inactive	inactive	inactive	inactive	inactive	inactive	inactive	inactive	inactive	inactive	inactive	inactive	–	–	–	–	–	–	–	–
CCCCCCCC(=O)Oc1c(Br)cc(C#N)cc1Br	inactive	inactive	inactive	–	inactive	inactive	–	–	inactive	–	–	–	48.4 µM (active)	–	–	–	–	–	–	–
COc1cc(S(=O)(=O)Nc2ccccc2)c(OC)cc1N	inactive	inactive	–	inactive	inactive	inactive	inactive	inactive	inactive	inactive	inactive	inactive	inactive	inactive	–	–	–	–	–	–
CO[C@@H]1[C@@H](OC)[C@H](C)[C@@](O)(CC(=O)O)O[C@H]1[C@H](C)[C@H]1O[C@@]2(CC[C@@](C)([C@H]3CC[C@@](C)([C@@H]4O[C@@H]([C@H]5O[C@](C)(O)[C@H](C)C[C@@H]5C)C[C@@H]4OC4C[C@H](OC)[C@@H](OC)[C@H](C)O4)O3)O2)C[C@H](O)[C@H]1C (stereo not given in full)	inactive	inactive	inactive	9.44 µM (active)	–	–	–	–	–	–	–	0.944 µM (active)	0.237 µM (active)	–	–	–	–	–	–	–
Nc1cccc2c(N)cccc12	inactive	inactive	inactive	–	–	–	–	–	inactive	–	19.3 µM (active)	–	inactive	–	inactive	–	–	–	–	–
CCCCCCCCCCCSCC(=O)O	inactive	inactive	inactive	inactive	inactive	inactive	–	19.5 µM (active)	inactive	inactive	inactive	inactive	–	–	–	21.9 µM (active)	–	–	–	–
CC(=O)NNC(C)=O	inactive	inactive	inactive	inactive	inactive	inactive	inactive	inactive	inactive	inactive	inactive	inactive	–	–	–	–	–	–	–	–
COc1ccc(C2C(=O)c3ccccc3C2=O)cc1	inactive	inactive	inactive	–	–	inactive	inactive	inactive	inactive	inactive	inactive	inactive	inactive	–	–	inactive	–	–	–	–
CCOc1ncc(F)c(=O)[nH]1	inactive	inactive	inactive	inactive	inactive	inactive	inactive	inactive	–	–	inactive	inactive	–	–	–	inactive	–	–	–	–
COC(=O)C1=C(C)NC(C)=C(C(=O)OC(C)(C)CN(C)CCC(c2ccccc2)c2ccccc2)C1c1cccc([N+](=O)[O-])c1 (stereo not given)	inactive	inactive	inactive	–	inactive	inactive	–	inactive	–	–	–	23.7 µM (active)	11.9 µM (active)	–	–	inactive	19.6 µM (active)	inactive	13.9 µM (active)	inactive
C=CC(=O)NC(C)C	inactive	inactive	inactive	inactive	inactive	inactive	–	inactive	inactive	–	–	inactive	–	–	–	inactive	–	–	–	–
O=S(=O)(O)CO	inactive	inactive	inactive	inactive	inactive	inactive	inactive	inactive	inactive	–	inactive	inactive	–	–	–	–	–	–	–	–
COC1CCC=CO1 (stereo not given)	inactive	inactive	–	inactive	inactive	inactive	inactive	inactive	inactive	inactive	inactive	inactive	inactive	55.3 µM (active)	–	inactive	–	–	–	–
COc1ccc(C)cc1	inactive	inactive	–	inactive	inactive	inactive	inactive	inactive	inactive	inactive	inactive	inactive	inactive	inactive	–	inactive	–	–	–	–
Cc1c(C2(c3cc(Br)c(O)c(Br)c3C)OS(=O)(=O)c3ccccc32)cc(Br)c(O)c1Br	inactive	37.7 µM (active)	inactive	3.74 µM (active)	–	inactive	–	inactive	7.47 µM (active)	13.3 µM (active)	–	14.9 µM (active)	5.93 µM (active)	–	–	inactive	–	–	–	–
CCCCCCCCCCCCCOS(=O)(=O)O	inactive	54.9 µM (active)	inactive	inactive	–	–	inactive	24.5 µM (active)	inactive	–	–	inactive	inactive	–	–	–	–	–	–	–
C1CCCCC1	inactive	inactive	inactive	inactive	inactive	inactive	inactive	inactive	inactive	inactive	inactive	inactive	–	–	–	inactive	–	–	–	–
Cc1ccc2c(c1[N+](=O)[O-])C(=O)c1ccccc1C2=O	inactive	inactive	inactive	inactive	–	–	inactive	inactive	inactive	–	–	–	inactive	–	–	inactive	–	–	–	–
CC(C)(O)CCc1ccccc1	inactive	inactive	–	inactive	inactive	inactive	inactive	inactive	inactive	inactive	inactive	inactive	inactive	inactive	–	inactive	–	–	–	–
CCCCCCOC(=O)CCCCC	inactive	inactive	–	inactive	inactive	inactive	inactive	inactive	inactive	inactive	inactive	inactive	inactive	inactive	–	–	–	–	–	–
Cc1ccc(N(CCO)CCO)cc1	inactive	inactive	inactive	inactive	inactive	inactive	inactive	inactive	inactive	inactive	inactive	inactive	–	–	–	inactive	–	–	–	–
CCOC(=O)c1ccc(NC(=O)CN2CCCCC2)cc1	inactive	inactive	–	inactive	inactive	inactive	inactive	inactive	inactive	inactive	21.1 µM (active)	inactive	inactive	inactive	–	inactive	–	–	–	–
